# The list is not random: actives were taken first. Their share in the collection is about 3.4%.
# HSF1 activator = increases HSF-1 driven luciferase reporter signal. NIH3T3-HGL HSF-1 luciferase reporter, MG132, 8 h; 100% = twice DMSO control signal. activation, % at 9 µM. 1.7% of 300,000 active. AID 504408;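 active = mean replicate activation of at least 50% with a set share of replicates each reaching 50%; inconclusive = only one of those two conditions met; inactive = mean below 50% and too few replicates reaching it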;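 also: 0% = median of the neutral control wells and 100% = twice that signal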
# HSF1 inhib = HSF1 inhibition | NIH3T3-HGL HSE-luciferase, MG132-induced, luminescence 8 h; hits give low values | activity change, negative = inhibition, % at 7.5 µM (by protocol) | 0.77% of 300,000 active;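 active = more than half of replicate wells show activity change below -50%, luminescence cut by over half; inconclusive = some wells, but at most half, below -50%; inactive = no replicate well below -50%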;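 also: luciferase reports HSF-1 transcriptional activity via heat shock element; 0% = median of DMSO wells and -100% = zero luminescence signal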
# esBAF inh = blocks esBAF chromatin remodeling in mouse ES cells. reporter increase, % at 12.5 µM. Bmi1-luciferase knock-in reporter, 24 h; 100% = twice the neutral-well signal. 2% of 350,000 active; in the data active = activation above about 40%; inconclusive = no clear call, values can overlap the other calls;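 also: 0% = median of the plate's neutral control wells and 100% = double that signal; a rise in the Bmi1 reporter signal indicates esBAF inhibition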
# Vif inh = blocks HIV Vif function; HEK293T cells, Vif self-association by quenched fluorescence, imaging, 24 h; inhibition, % at 7.49 µM; 0.35% of 340,000 active; AID 602346; in the data active = inhibition above about 50%, passing the limit was not always enough; inconclusive = no clear call, values can overlap the other calls; inactive = below about 31%
# Active calls of the source: *; ? = inconclusive; · = not tested or not shown.
SMILES,HSF1 activator,HSF1 inhib,esBAF inh,Vif inh
N#C[C@@H]1[C@H](c2ccccc2)[C@H](CO)N1C(=O)c1ccccc1F,·,·,-1,·
CC(=O)N(C)C[C@@H]1Oc2cc(C#Cc3ccccn3)ccc2S(=O)(=O)N([C@@H](C)CO)C[C@@H]1C,·,·,3,·
CC=Cc1ccc2n(c1=O)C[C@H]1[C@H](CO)[C@@H](C(=O)NCCc3cn(C)cn3)N(C(=O)C3CC3)[C@@H]21 (mixture of isomers),·,·,1,·
CCc1nc2cc3sc(CC)nc3cc2s1,9,-1,76*,6
CCn1c2ccccc2c2nc3ccccc3nc21,37,12,11,-12
CCN(CC)C(=O)CSc1nc2ccc(NC(=O)CSc3nccn3C)cc2s1,10,4,78*,0
O=C(NOCc1ccccc1)OCc1ccccc1,·,·,63*,2
Cc1cccc(C)c1OCC(=O)NCc1nnc(SCC(=O)NC2CCCCC2C)n1C (configuration not stated),94*,37,-12,-2
CC(=O)c1ccc(NCC2COc3ccccc3O2)c([N+](=O)[O-])c1 (configuration not stated),?,44,72*,-9
CC(C)NC(=O)N(C)C[C@H]1Oc2c(NC(=O)c3ccncc3)cccc2C(=O)N([C@H](C)CO)C[C@@H]1C,·,·,-8,·
C[C@H]1CCCCO[C@H](CN(C)C(=O)Nc2ccc(F)cc2)[C@@H](C)CN([C@@H](C)CO)C(=O)c2cc(NC(=O)Nc3cccc4ccccc34)ccc2O1,·,·,7,·
CCn1cc([N+](=O)[O-])c(C(=O)Nc2nc(-c3ccc(C)cc3)c(C)s2)n1,3,21,1,1
COc1ccc(Cn2c(C3CC3)nc3ccc(NC(C)=O)cc3c2=O)cc1,51*,29,?,-3
CCC(=O)N1C[C@H](C)[C@@H](OC)CN(C)C(=O)c2cc(NC(=O)c3ccc(F)cc3)ccc2OC[C@H]1C,·,·,-1,·
COc1cc(/C=C/C(=O)c2ccc3c(c2)OCCO3)cc(OC)c1OC,190*,147,2,-4
CCC(C)(C)C1CCc2[nH]nc(C(=O)NC3CCCCC3)c2C1 (configuration not stated),·,·,58*,-14
O=S(=O)(Cc1nc2ccccc2s1)c1ccccc1,59*,29,57*,-6
O=S(=O)(c1ccc(F)cc1)c1snnc1-c1ccccc1,2,10,·,6
CC(=O)Nc1ccc(C(=O)OCc2ccc(Cl)c(Cl)c2)cc1,57*,22,·,9
C[C@H](O)C#Cc1cnc2c(c1)C(=O)N([C@H](C)CO)C[C@@H](C)[C@@H](CN(C)C(=O)CC1CC1)O2,·,·,5,·
CCOc1ccc(S(=O)(=O)Nc2cccc(C(=O)N(C)CC(=O)Nc3ccc(OC)cc3)c2)cc1,·,·,5,72*
Cn1cnnc1Sc1nc2ccccc2nc1NS(=O)(=O)c1ccccc1,19,3,-6,24
CO[C@H]1CN(C)C(=O)c2ccc(NC(=O)C3CCCC3)cc2OC[C@@H](C)N(CC2CC2)C[C@H]1C,·,·,-1,·
O=C(NC1CC1)c1ccc2c(Cl)c3c(nc2c1)CCCC3,28,9,47*,-4
CO[C@@H]1CN(C)C(=O)c2ccc(NC(=O)Nc3ccc4c(c3)OCO4)cc2OC[C@H](C)NC[C@@H]1C,·,·,60*,·
SMILES,HSF1 activator,HSF1 inhib,esBAF inh,Vif inh
Cc1ccc(Cc2cnc(NC(=O)c3cccs3)s2)cc1,65*,34,72*,-6
CC1CC(C)CN(c2ccc(-n3cnnn3)cc2[N+](=O)[O-])C1 (configuration not stated),-9,6,-14,0
COc1cccc2cc(-c3nnc(-c4ccccc4)o3)c(=O)oc12,-54,-57*,-71,-7
COCC(=O)Nc1ccc2c(c1)C(=O)N(C)C[C@@H](OC)[C@@H](C)CN(Cc1ccccc1OC)[C@@H](C)CO2,·,·,-1,·
C[C@H]1CN([C@@H](C)CO)C(=O)c2cccc(NC(=O)C3CCOCC3)c2O[C@@H]1CN(C)CC1CC1,·,·,1,·
COc1ccc(C(=O)Nc2cc(C(F)(F)F)ccc2-n2cnc3ccccc32)cc1,65*,28,·,9
CO[C@H]1CN(C)C(=O)c2cc(NC(=O)Nc3cccc(F)c3)ccc2OC[C@H](C)N(C(=O)Nc2c(C)noc2C)C[C@@H]1C,·,·,4,·
CCN(CC)c1ccc2c(Cl)c(Br)c(=O)oc2c1,326*,280,·,?
Cc1noc(C)c1S(=O)(=O)Nc1ccc2c(c1)CC(=O)N([C@H](C)CO)C[C@@H](C)[C@@H](CN(C)C(=O)Nc1ccccc1)O2,·,·,1,·
c1ccc2c(c1)NC1(CCCCCC1)n1c-2nc2ccccc21,34,14,46*,-3
CC(=O)N[C@@H]1CC[C@@H](CCNC(=O)C2CC2)O[C@@H]1CO,·,·,-4,·
COc1cccc(NC(=O)Nc2ccc3c(c2)nnn3C)c1,·,·,48*,-2
Brc1nc(-c2ccccc2)nc(-c2ccccc2)c1Br,-6,-3,-7,69*
COCCN(Cc1cn[nH]c1-c1ccc2cc(OC)ccc2c1)C(C)C,56*,38,13,-7
O=C(NCCc1ccccc1)c1ccc(-c2ccccc2Cl)o1,25,12,17,-4
O=C(CN1CCOCC1)NCC[C@@H]1CC[C@@H](NC(=O)Cc2ccccn2)[C@@H](CO)O1,·,·,2,·
CCCCC#Cc1ccc2c(c1)COc1c3ccccc3nn1-2,14,25,71*,·
Cc1cc(C)c(C#N)c(SCc2nc3ccccc3[nH]2)n1,60*,43,·,-14
CCc1cccc(NC(=O)c2cnn(-c3ccccc3)c2C)c1,42,15,14,-1
Cc1cc(NC(=O)c2cc(C)on2)no1,11,-5,1,2
O=C(CN1CCOCC1)NCC[C@H]1CC[C@H](NC(=O)Cc2ccccn2)[C@@H](CO)O1,·,·,1,·
COc1cc(NC(=O)c2nccnc2N)cc(C(=O)Nc2cccc(C(F)(F)F)c2)c1,9,7,-3,-14
Cc1ccc(CNC(=O)C2CC(c3cccc([N+](=O)[O-])c3)=NO2)cc1 (configuration not stated),-9,1,9,-5
COc1ccc(C/C(O)=C(\C#N)c2nc3ccccc3[nH]2)cc1OC,59*,15,0,5
Cc1cc(C)n(S(=O)(=O)/C=C/c2ccccc2)n1,54*,53,5,-4
O=C(O)c1ccc(/C=N/N2CCN(c3ccccc3)CC2)cc1,22,8,42*,-9
O=C(Nc1cccc([N+](=O)[O-])c1)c1cc2ccccc2cc1O,1,2,·,-23
CCCOC1CCCN(C(=O)c2cc(COc3ccc(-n4cncn4)cc3)on2)C1 (configuration not stated),60*,32,·,-7
Cc1cccc2c1-c1sc(C(=O)Nc3cccc([N+](=O)[O-])c3C)cc1CO2,28,21,·,1

# High-throughput results: PubChem BioAssay, Broad Institute
